Source: PubChem BioAssay
In the library only some 0.93% were active in any assay of this set; here they are far more common.
CIT2-GFP yeast: modulators of TOR pathway CIT2-GFP in S. cerevisiae; S. cerevisiae CIT2-GFP strain, flow cytometry, 3 h; 100 means same as DMSO wells; GFP response vs DMSO, % at 10 µM; 320,000 compounds, 0.065% hits;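 active means GFP response relative to DMSO above a set limit, near the screen mean plus 3 SD, cut at about 150% in these data; inconclusive means Fewer than 70 cells measured for a yeast strain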;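 further: ratio of well median GFP fluorescence to mean of DMSO wells on the plate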
RPL19A TOR yeast: yeast TOR pathway RPL19A-GFP modulation | S. cerevisiae RPL19A-GFP strain, flow cytometry, 3 h; active compounds read low | 330,000 compounds, 0.3% hits | percent response vs DMSO, % at 10 µM | AID 2025;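 active means percent response vs DMSO below 50%; inconclusive means fewer than 70 events counted for the yeast strain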;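 further: median channel GFP fluorescence of the barcoded RPL19A-GFP strain; ratio of sample median GFP to plate DMSO average so 100% = DMSO; lower means less RPL19A-GFP as with rapamycin TOR inhibition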
AGP1-GFP MLPCN: modulators of TOR pathway AGP1-GFP in S. cerevisiae; S. cerevisiae AGP1-GFP multiplex flow cytometry, 3 h; GFP as percent of DMSO wells; GFP response vs DMSO, % at 10 µM; 320,000 compounds, 0.02% hits; AID 2066;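 active means GFP response relative to DMSO above a set limit, near screen average plus 3 SD, cut at about 150% in these data; inconclusive means fewer than 70 cells counted for the yeast strain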;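 further: median GFP channel fluorescence of the gated AGP1 strain per well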
LAP4-GFP MLPCN: modulators of TOR pathway LAP4-GFP in S. cerevisiae. AID 2023. 320,000 compounds, 0.34% hits. S. cerevisiae LAP4-GFP multiplex, flow cytometry GFP, 3 h; median GFP as percent of DMSO wells. GFP response vs DMSO, % at 10 µM;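 active means GFP response vs DMSO above a set limit, about the screen mean plus 3 SD, cut at about 150% in these data; inconclusive means under 70 cell events counted for the yeast strain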
MEP2 TOR yeast: yeast TOR pathway MEP2-GFP modulation; S. cerevisiae MEP2-GFP strain, flow cytometry GFP, 3 h; 100% = DMSO control level; GFP response vs DMSO, % at 10 µM; 330,000 compounds, 0.51% hits; AID 2016;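 active means GFP response versus DMSO above a set limit, roughly screen mean plus 3 SD, cut at about 180% in these data; inconclusive means fewer than 70 cells counted for a yeast strain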;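 further: median GFP fluorescence of the barcode-gated MEP2-GFP cells per well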
* marks the source's active call; other numbers are inactive results; ? = inconclusive; nt = no result shown; ! = not active in a repeat; [ ] = dose if it differs, or a comment.

SMILES	CIT2-GFP yeast	RPL19A TOR yeast	AGP1-GFP MLPCN	LAP4-GFP MLPCN	MEP2 TOR yeast
CCc1c(O)nc(SCc2ccccc2)n(C(C)CC)c1=O (stereo not given)	?	16.3*[may fluoresce violet]	?	83.7	209.6*[may fluoresce violet]
c1ccc(-c2cc3cc4c(cc3cn2)OCO4)cc1	?	48.1*[may fluoresce violet]	19.3	101.6	221.7*[may fluoresce violet]
O=C(NCc1ccco1)C(c1ccccc1)N(CC1CCCO1)C(=O)Cn1nnc2ccccc21 (stereo not given)	97.5	100.6	100.6	108.3	100.8
Cc1cc(C(=O)CSc2nnc(-c3ccncc3)n2-c2ccccc2)c(C)n1C	?	14.5*[may fluoresce violet]	?	97.8	282.5*[may fluoresce violet]
CC(C)(Oc1ccc(Cl)cc1)C(=O)OCc1nc2ccsc2c(=O)[nH]1	103.6	101.7	104.1	101.1	104.1
O=C(Nc1ccc(Cl)cc1)C1C2C=CC3(O2)C1C(=O)N(CCN1CCCCC1)C3C(=O)NC1CCCCC1 (stereo not given)	?	58.5	17.6	82.6	387.2*[may fluoresce violet]
CC(NC(=O)C12CC3CC(CC(O)(C3)C1)C2)c1ccccc1 (stereo not given)	100.3	98.0	89.4	80.6	101.6
COc1ccc(C(C)(C)C)cc1NC(=O)CN1C(=O)C(=O)N(Cc2ccco2)C1=O	102.2	101.4	106.6	112.6	107.5
O=C(NCC(=O)N1CCCC1)c1cccs1	144.7	111.4	119.5	151.6*	174.4
OCc1cc(Br)ccc1OCc1nc2ccccc2s1	107.9	107.5	106.3	117.8	113.5
O=C(c1ccc(CS(=O)c2cccc(Cl)c2)o1)N1CCN(c2ccccn2)CC1 (stereo not given)	100.2	98.4	98.6	98.0	94.2
CCOc1ccc(OCC)c(NC(=O)CSc2nnc(C3CC3)n2CC)c1	113.9	102.2	102.1	106.5	116.9
COc1ccc(/C(C)=N/NC(=O)c2nc(C)cc(C)n2)cc1	?	39.8*[may fluoresce violet]	nt	94.6	670.3*[may fluoresce violet]
CCOC(=O)CN1C(=O)N[C@@H](c2cccc(F)c2)C(C(=O)OC)=C1C	101.2	100.0	87.8	126.9	91.7
COC(=O)c1c(N)n(-c2ccc(NC(C)=O)cc2)c2nc3ccccc3nc12	?	42.0*[may fluoresce violet]	?	84.7	365.1*[may fluoresce violet]
O=C(OCC(=O)N1CCC(c2ccccc2)=N1)c1ccc([N+](=O)[O-])s1	76.5	87.1	89.7	109.9	90.6
c1ccc(-c2n[nH]c(-c3ccccn3)n2)nc1	?	13.5*![may fluoresce violet]	?	87.1	179.6*![may fluoresce violet]
CN(Cc1ccccc1)S(=O)(=O)c1ccc(OCC(=O)NCc2ccccn2)cc1	98.8	98.6	104.6	93.3	102.9
Cc1ccc(Cn2c(=N)c(C#N)cc3c(=O)n4cccc(C)c4nc32)cc1	91.9	93.6	100.2	94.6	103.8
O=C(O)CSc1nnc(-c2cccc(S(=O)(=O)N3CCOCC3)c2)n1-c1cccc(Cl)c1	?	25.8*[may fluoresce violet]	?	?	?
CC1CN(C(=O)c2ccc(COc3ccccc3Br)o2)CC(C)O1 (stereo not given)	101.4	102.5	97.3	101.2	104.7
CCn1c(CCCc2ccc(OC)c(C)c2)n[nH]c1=S	86.2	107.3	76.0	101.6	106.0
Cc1cc(C(=O)N2CCCC(N3CCN(c4cccc(Cl)c4)CC3)C2)nc(C)n1 (stereo not given)	?	38.9*[may fluoresce violet]	?	?	?
CC(C)NC(=O)CSc1c2c(nc3ccccc13)CCCC2	99.1	104.9	99.3	91.7	102.0
Cc1ccc(CO/N=C/c2c(O)cc(C)oc2=O)cc1	98.1	99.3	89.0	163.5*	98.6
SMILES	CIT2-GFP yeast	RPL19A TOR yeast	AGP1-GFP MLPCN	LAP4-GFP MLPCN	MEP2 TOR yeast
Cc1ccc(OCCCCn2ccnc2C)c(C)c1	117.2	70.9	117.8	139.1	196.1*
O=C(NCCCN1CCN(c2cccc(Cl)c2)CC1)c1cccc(N2CCCC2=O)c1	?	55.8	nt	90.7	214.8*[may fluoresce violet]
CC(C)OCCCNC(=O)c1cccc2c1C(=O)c1ccc(Cl)cc1S2(=O)=O	97.3	93.2	99.6	96.2	95.2
Cc1ccc(/C=C2\C(=O)ON=C2c2ccccc2)o1	59.9	95.6	70.6	104.8	101.7
Cc1ccc(S(=O)(=O)NC(C)C(=O)N2CCOCCOCCOCCOCC2)cc1 (stereo not given)	84.1	89.8	89.5	77.3	97.0
CCCCn1c(=O)c(CCC(=O)OCC(=O)NC(=O)NCCC(C)C)nc2ccccc21	110.9	98.6	93.0	98.8	111.4
CC[n+]1ccc(/C=C/c2c[nH]c3ccccc23)cc1	114.5	105.6	102.4	103.2	115.7
COc1ccc(-c2[nH]ncc2-c2ccc(Cl)cc2)c(O)c1	90.8	76.8	68.2	152.6*	83.3
CCn1c(SCC(=O)N2CCCCC2)nc2c1c(=O)n(C)c(=O)n2C	?	61.5	14.1	90.3	393.2*[may fluoresce violet]
Cc1ccc(-c2nnn(CC(=O)N(CC(=O)NC3CCCC3)c3ccc(F)cc3)n2)o1	90.0	66.1	15.9	87.1	178.9*
CCN1C(=O)/C(=C\N2CCN(c3ccc(F)cc3)CC2)SC1=S	96.4	99.7	93.6	98.3	96.5
O=C(Nc1ccc(COc2ccccc2)cc1)Nc1cccc(C(=O)O)c1	?	29.6*[may fluoresce violet]	?	67.8	799.7*[may fluoresce violet]
O=C(c1ccccc1)N(C1=NCCCCS1)c1ccccc1	106.1	108.1	103.3	91.9	104.1
Cn1c(=O)cc(SCC(=O)NCC2COc3ccccc3O2)c2ccccc21 (stereo not given)	?	63.1	22.1	78.2	397.1*[may fluoresce violet]
COc1ccc(CNC(=O)CCc2c(C)nc3ncnn3c2C)cc1	?	16.8*[may fluoresce violet]	?	79.4	376.5*[may fluoresce violet]
CCOC(=O)N1CCC(=NNC(=O)c2ccccc2F)CC1	101.7	100.9	103.0	105.4	102.2
CC(=O)c1cc2c(cc1NS(=O)(=O)c1ccccc1)OCO2	86.2	101.5	100.4	96.7	99.3
O=C(COC(=O)C1CC1)Nc1ccccc1Sc1ccccc1	95.0	103.3	99.8	97.6	107.2
CCOc1ccc(NC(=O)CCC(=O)NNC(=O)COc2ccc(C)cc2Br)cc1	?	46.1*[may fluoresce violet]	?	?	?
